The sample as a whole holds a higher share of hits than the screen did.
FECH inh – inhibitors of human ferrochelatase; calls only at 10 µM (by protocol); 3.3% of 20,000 active; P22830; purified FECH, Ni-mesoporphyrin absorbance 550 nm; AID 1671448;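 active = enzyme reaction rate more than 3 SD below the solvent-only control wells on the same plate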;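 also: lower slope than DMSO wells means FECH inhibition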
Target sequence (P22830 whole entry, looked up): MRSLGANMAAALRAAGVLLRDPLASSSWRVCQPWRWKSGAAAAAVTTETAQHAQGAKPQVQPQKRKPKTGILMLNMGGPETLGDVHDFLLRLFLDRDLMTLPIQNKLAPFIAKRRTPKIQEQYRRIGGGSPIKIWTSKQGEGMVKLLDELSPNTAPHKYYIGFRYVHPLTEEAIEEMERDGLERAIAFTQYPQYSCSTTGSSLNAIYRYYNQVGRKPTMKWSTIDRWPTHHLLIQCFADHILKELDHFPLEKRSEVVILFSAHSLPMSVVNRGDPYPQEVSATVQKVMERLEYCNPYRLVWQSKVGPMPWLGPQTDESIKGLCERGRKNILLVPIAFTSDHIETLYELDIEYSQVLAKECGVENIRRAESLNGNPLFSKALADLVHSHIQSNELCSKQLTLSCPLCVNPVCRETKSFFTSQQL
Of the large screens only hits and unclear results are named; the others gave an inactive call.

CCC(NCC(=O)Nc1ccc(Cl)c(OC)c1)c1ccnn1C (stereo not given)	none
COc1ccc(-c2ccc(=O)[nH]n2)cc1S(=O)(=O)Nc1ccc(C)cc1C	none
Cc1ccc(OCCN(C)C(=O)c2ccc(Cn3nnnc3C)cc2)c(C)c1	none
CC(=O)c1ccc(N2CCN(S(=O)(=O)c3cc(C(=O)N4CCCC4)cs3)CC2)cc1	FECH inh active
Cc1ccc(OCc2cc(=O)n3oc(C)cc3n2)c(NC(=O)COc2ccccc2C)c1	none
OCc1csc(-c2cccc(C(F)(F)F)c2)n1	none
Cc1cc(NC(=O)COc2ccccc2)n(-c2ncnc3c2cnn3-c2cccc(Cl)c2)n1	none
CCc1ccc2c(c1)-c1ccccc1S(=O)(=O)N2CC(=O)Nc1ccc2c(c1)OCO2	none
CC(=O)NCC(=O)N1CCC(c2nc(-c3ccc(C)cc3)no2)CC1	none
COc1ccccc1NC(=O)CN1CCCN(Cc2cccc(F)c2)S1(=O)=O	none
CC(C)(C)CN1CC(NC(=O)CCc2n[nH]c3c2CCCC3)CC1=O (stereo not given)	none
CCCc1c(C)nc2ncnn2c1Sc1ccccc1NC(=O)c1cccc(OC)c1	FECH inh active
CN1CCN(C(=O)CN2c3ccc(Br)cc3-c3ccccc3S2(=O)=O)CC1	FECH inh active
CCC(=O)Nc1cccc(C(=O)NCc2sc(C)nc2CC)c1	FECH inh active
COc1cc(C(=O)Nc2ccccc2Sc2c(C)c(C)nc3ncnn23)cc(OC)c1OC	none
Cc1cccc(NC(=O)Nc2c(C)nc3nc[nH]n3c2=O)c1	none
Cc1ccc(-n2ncc3c(-n4nc(C)cc4NC(=O)CCC4CCCC4)ncnc32)c(C)c1	none
CCc1ncc2c(n1)CN(C(=O)c1ccc(N3CCCC3=O)cc1)C2	none
CCC(=O)Nc1ccc(Nc2nc(C)cc(N(C)C)n2)cc1	none
CC(C)NC(=O)NCCc1nc2cccnc2n1C1CCCCC1	none
CC(C)(C)C(=O)Nc1ccc(NC(=O)c2cnc[nH]2)cc1Cl	none
COc1ccc(NC(=O)c2ccc(CN3C(=O)CCn4nc(C)cc43)cc2)cc1	none
O=C(O)CCC(=O)Nc1nc2n(n1)C(c1ccc(Cl)cc1)C=C(c1ccc(Cl)cc1)N2 (stereo not given)	none
CCc1ccc2c(c1)-c1ccccc1S(=O)(=O)N2CC(=O)Nc1ccccc1Oc1ccccc1	none
Cc1cccc(NC(=O)CC(=O)NC[C@@H]2CCCO2)c1C	none
CCc1c(C)nc2ncnn2c1Sc1ccccc1NC(=O)c1cccc(F)c1	none
CC(O)CNc1nc(Nc2ccc3c(c2)OCO3)c2cnn(-c3ccccc3)c2n1 (stereo not given)	none
O=C(CN1c2ccc(Br)cc2-c2ccccc2S1(=O)=O)NCC1CCCO1 (stereo not given)	FECH inh active
O=C1CCS(=O)(=O)N1c1ccc(S(=O)(=O)N2CCN(Cc3ccccc3)CC2)cc1	none
NS(=O)(=O)c1ccc(NC(=O)c2cc(-c3ccc(Cl)cc3)on2)cc1	FECH inh active
Cc1ccc(NC(=O)CNCCNc2ncccc2C)c(C)c1	FECH inh active
COc1ccc(CN2CCCN(Cc3ccccc3Cl)S2(=O)=O)cc1	none
CCN1C(SCC(=O)N2CCCC2)=NS(=O)(=O)c2ccccc21	FECH inh active
Cc1nc2ncnn2c(Sc2ccccc2NC(=O)c2ccc(Cl)cc2)c1C	none
COc1ccc(C(=O)Nc2ccccc2Sc2c(C)c(C)nc3ncnn23)cc1	FECH inh active
COc1ccccc1CNC(=O)c1[nH]cnc1C(=O)NCCN(C)C	none
CC1CCN(c2nc(Nc3ccc(Cl)cc3)c3cnn(-c4ccccc4)c3n2)CC1	none
Cc1nc(CNc2nccc(CCC(F)(F)F)n2)nc2c1CCCC2	none
CCOc1ccc(S(=O)(=O)N2CCC(n3c(COC)nc4cccnc43)CC2)cc1	none
CCc1nc2nc(C)[nH]n2c(=O)c1NC(=O)Nc1cc(C)ccc1OC	none
CCc1nc(-c2cc(S(N)(=O)=O)ccc2OC)no1	FECH inh active
CC(C)(C)CNC(=O)c1nc[nH]c1C(=O)N1CCC(O)(c2ccc(Cl)cc2)CC1	none
Cc1cccc(NCc2nc3nc4c(c(=O)n3[nH]2)CCC4)c1	FECH inh active
O=C(NCc1ccccc1)c1nc[nH]c1C(=O)N1CCC(Cc2ccccc2)CC1	none
O=C1NCCN(C(=O)c2ccc(-n3cccc3)cc2)C1Cc1ccccc1 (stereo not given)	none
CCOc1ccccc1-c1nc(CSc2nc(-c3cccc(Cl)c3)cc(=O)[nH]2)c(C)o1	none
C=CCn1cc(CNC(C)C2=CCCCC2)c(C)n1 (stereo not given)	none
Cc1ccc(N2CCCS2(=O)=O)cc1NC(=O)c1ccc(C(F)(F)F)cc1	none
Cc1ccc(S(=O)(=O)Nc2cnc(N3CC=C(c4ccccc4C)CC3)c(C(=O)O)c2)cc1	FECH inh active
CC(=O)NCCc1cn(-c2ccc(-c3ncc(C)cn3)cc2)cn1	none
Cn1cc(CN(Cc2ccc(CO)o2)C2CC2)cn1	FECH inh active

Source: PubChem BioAssay
